Giardia killer – kills Giardia lamblia; AID 540267; 340,000 compounds, 0.15% hits; Giardia lamblia trophozoite viability; activity change, % at 7.66 µM, hits read low; in the data active = activity change below about -80%; inconclusive = between about -30% and that limit;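 also: parasites exposed to compound for two days anaerobically before the ATP read; % is scaled to controls: 0 for no effect and ±100 for the full control effect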
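Compounds were tested on trophozoites seeded at 100 cells/well and held 48 hrs at 37 deg C anaerobically. An ATP-based luminescent kit measured the remaining live cells.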
HT1080-NT tox – kills 2HG-producing HT-1080-NT fibrosarcoma cells; AID 686970; Potency, µM (titrated, usually from 46.1 µM), for the others: at the highest dose activity, negative = less viability, most hits filed as cytotoxic; HT-1080-NT fibrosarcoma viability, CellTiter-Glo ATP luminescence, 48 h; 360,000 compounds, 1.6% hits;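 also: NT is the 2HG producing partner of a matched IDH1 knockdown line; potency is read from the fitted curve at half-maximal effect; 0% = DMSO-treated cells and -100% = media-only wells without cells; nearly all actives have a fitted effect of over 55% in size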
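A 48-hour cytotoxicity screen used HT-1080-NT cells plated 2 hours before compound delivery. ATP-based CellTiter-Glo luminescence measured viability, normalized to DMSO and no-cell controls.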
TGFb inhibitor – inhibitors of TGF-b signaling. HepG2 CAGA-GFP TGF-b/SMAD3 reporter, GFP fluorescence, 18 h; TGF-beta stimulated, 500 pg/mL final. Potency, µM (top dose mostly 46.1 µM), inactives show at the top dose activity, negative = inhibition, usual class: inhibitors. AID 588855. 410,000 compounds, 1.2% hits; also: potency is read from the fitted curve at half-maximal effect; % is scaled to controls: 0 for no effect and ±100 for the full control effect; nearly all actives have a fitted effect of over 65% in size
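Inhibition was scored as loss of TGF-beta-induced (500 pg/mL final, 18 hours, 37 degrees C) GFP in HEPG2 cells carrying a CAGA-GFP reporter, in DMEM with 1% FBS. Well GFP was summed per cell; Activity was normalised to unstimulated and stimulated DMSO wells, then concentration-response fitting.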
HepG2 viability – counter-screen for TGF-b inhibitors: cytotoxicity in HepG2 cells; HepG2 CAGA-GFP viability, ATP luminescence, 18 h; 410,000 compounds, 0.76% hits; Potency, µM (highest dose often 46.1 µM), for the others: at the highest dose activity change, negative = cytotoxicity, most hits filed as cytotoxic; also: potency is read from the fitted curve at half-maximal effect
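CellTiter-Glo luminescence gave cytotoxicity after 18 hours at 37 degrees C. The cells were HepG2 CAGA-GFP in 1% FBS DMEM, stimulated with 500 pg/mL TGF-beta after compound addition. %Activity was normalised to no-cell wells (complete cell-killing) and DMSO (no toxicity), and curves were fitted and classified.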
HT1080 IDH1KD tx – toxicity to HT-1080 IDH1 knockdown cells (counter line). HT-1080 IDH1 knockdown viability, ATP luminescence, 48 h. AID 686971. Potency, µM (top dose mostly 46.1 µM), for inactives: at the top dose activity, negative = toxicity, usual class: cytotoxic. 360,000 compounds, 2% hits;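 also: potency is read from the fitted curve at half-maximal effect; 0% = DMSO wells and -100% = cell-free medium wells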
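Cytotoxicity counter-line: IDH1KD HT-1080, 48 h, CellTiter-Glo. Curves classed by r2, magnitude and activity.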
IL-1B inflam inh – blocks inflammasome-driven IL-1 beta release. 360,000 compounds, 4.7% hits. THP-1 LPS/ATP IL-1B secretion, AlphaLISA, 16 h; stronger effect = lower value. activity change, % at 57.5 µM; in the data active = activity change below about -50%; inconclusive = mostly about -30% to -49%; also: % is scaled to controls: 0 for no effect and ±100 for the full control effect
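THP-1 cells pretreated 1 hr with compounds (up to 57.5 uM final), then stimulated with LPS (250 ng/mL final) plus ATP (1.25 mM final); secreted IL-1B measured by AlphaLISA after 16 hr, decreased signal indicating inhibition.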
Starred values were filed as active, the others as inactive; ? = inconclusive; · = no result given; ! = not active in a repeat; [ ] = dose if it differs, or a comment. Most compounds without a hit are left out; they make up all but 6.5% or so of the library. Unless noted, calls follow the shape of the dose curve; as a rule, active = well fitted curve in the direction sought with a large enough effect; inconclusive = small, poorly fitted or top-dose-only effect, or another doubt; inactive = no such curve, though single readings can be large; an effect the other way counts as inactive or inconclusive.

SMILES	Giardia killer	HT1080-NT tox	TGFb inhibitor	HepG2 viability	HT1080 IDH1KD tx	IL-1B inflam inh
O=C1C=C(Nc2ccc(Cl)cc2)CC(c2ccc(Cl)cc2)C1 (stereo unspecified)	-14.3	?	-23.1%	-41.2%	-20.5%	-84.8*
CCCOC(=O)c1cccc(Nc2nc(-c3cccnc3)nc3ccccc23)c1	17.7	25.9µM*	17.8µM*	15.8µM*	?	-98.0*
Cc1ccc(/C=C2/Sc3ccc(C(=O)NCCN4CCOCC4)cc3NC2=O)cc1	16.0	0.7%	25.6%	39.1%	-1.8%	-3.3
CCn1c(=O)c2cc(C(=O)NCCC(C)C)sc2c2ccccc21	1.2	9.4%	-6.9%	18.3%	0.3%	?
OCCNc1nc(NCc2ccccc2)c2ccccc2n1	19.6	?	-4.4%	-1.7%	?	-98.5*
COc1cc(/C=N/Nc2snc(SC)c2C#N)ccc1O	-13.5	?	4.0%	-11.0%	3.16µM*	16.9
CC1(C)C(C=C(Cl)Cl)C1C(=O)Nc1ccc([N+](=O)[O-])cc1 (stereo unspecified)	-6.2	23.1µM*	?	-94.5%	?	-99.3*
CCC(=O)N1CCc2cc(OC)c(OC)cc2C1COc1ccc(C(=O)OC)cc1 (stereo unspecified)	-4.9	-6.9%[9.24 µM]	-0.5%	-26.3%	?	-20.3
CCOC(=O)C1=CC[C@@H](c2ccc([N+](=O)[O-])cc2)N(S(=O)(=O)c2ccc(C)cc2)[C@H]1c1ccccc1	·	13.0%	-8.9%	-6.1%	11.9%	41.2
O=S(=O)(Cc1ccccc1)NCc1cccnc1	-0.2	6.9%[9.24 µM]	?	-2.2%	0.2%	-6.5
COc1ccccc1-c1ccc2c(c1)C(C)(Cc1ccc(OC(F)(F)F)cc1)C(=O)N2 (stereo unspecified)	·	?	?	-113.9%	?	-51.9*
O=C(Nc1ccccc1)Nc1cc(OCC(F)(F)F)cc(OCC(F)(F)F)c1	10.1	6.51µM*	?	11.2µM*	7.31µM*	-103.3*
CN(C)c1nc(C#N)nc(N2CCOCC2)n1	-15.4	-11.6%	-4.5%	-4.8%	-9.4%	-19.0
O=C(Nc1ccc(OC(F)(F)F)cc1)Nc1cccnc1	-8.3	6.4%	0.5%	-29.1%	5.4%	43.2
CCOc1ccccc1-c1nn2c(Cc3ccccc3)nnc2s1	-5.6	-26.6%	?	12.6µM*	?	17.1
CC(=O)Nc1ccc(-c2ccnc3c2CC(C)(C(=O)Nc2ccc(Cl)c(C(F)(F)F)c2)O3)cc1 (stereo unspecified)	·	?	?	-59.2%	16.4µM*	-20.6
CCCCc1nc2cc(C(=O)N3CCC(O)CC3)ccc2o1	22.3	4.0%	12.8%	1.2%	0.0%	-5.3
Cc1cc(C)c(NC(=S)NC(NC(=O)c2ccccc2)C(Cl)(Cl)Cl)c(C)c1 (stereo unspecified)	0.2	?	?	-48.6%	?	-74.8*
NCCNC[C@@H]1COC2(CCCCCCCCCCC2)O1	-6.0	14.6µM*	?	-66.7%	?	-68.3*
O=C(Nc1ccc(Cl)c(Cl)c1)Nc1cc(S(=O)(=O)N2CCOCC2)ccc1N1CCCC1	2.1	-25.1%	?	2.9%	?	-60.0*
CCOC(=O)c1ccc(N=c2sc(C(=O)OC)cc(=O)n2CCCN2CCOCC2)cc1	-8.6	?	?	-45.0%	?	-56.7*!
CCCOP(=O)(c1ccc(N(C)C)cc1)C(Nc1ccccc1)c1ccc(C)cc1 (stereo unspecified)	7.9	?	?	-41.2%	14.6µM*	-3.6
CCCN(CCC)CCCNC(=O)c1cc2c(=O)n(CC)c3ccccc3c2s1	10.4	-13.9%	6.7%	-70.7%	-3.2%	-63.2*
CC[C@]1(c2cccc(C)c2)C(=O)N(C(=O)OC)N1C(=O)OC	-13.2	12.1%	?	-18.5%	12.2%	-105.0*
CN(C)CCNc1ncnc2c1sc1nc(N3CCOCC3)c3c(c12)CC(C)(C)SC3	5.4	?	-2.3%	-95.7%	?	-80.2*
SMILES	Giardia killer	HT1080-NT tox	TGFb inhibitor	HepG2 viability	HT1080 IDH1KD tx	IL-1B inflam inh
CCN(CC)C(=O)C1=C(C)N(CCCN2CCCC2=O)C(=O)C(CC(=O)NCc2ccco2)C1 (stereo unspecified)	·	1.7%	11.8%	-0.8%	8.3%	-6.9
CCOC(=O)/C(=C/c1ccc(F)cc1)NC(C)=O	-6.9	14.1%	14.1%	-10.4%	16.3%	34.7
COc1ccc(-n2c(COc3ccc(C)cc3)n[nH]c2=S)cc1	-19.4	4.1%	-4.1%	-4.0%	-1.6%	11.1
Cc1ccc(C2=CC(=O)C[C@H](c3ccc(Cl)cc3)C2)cc1	16.2	2.9%	?	-12.6%	8.2%	17.8
O=C(CSc1ccc(Cl)cc1)N1CCN(c2ccc([N+](=O)[O-])cc2Cl)CC1	-7.6	-2.1%	-2.7%	-23.2%	-23.3%	-62.0*
CCN1CCN(CCCNC(=O)c2cc3cc4ccc(OC)cc4nc3o2)CC1	21.4	-19.9%	-16.1%	-28.6%	-15.0%	-84.9*
Clc1ccc2nc(-c3ccc4c(c3)OCO4)cn2c1	?	?	-13.7%	-38.6%	20.6µM*	24.7
Cc1ccc(NS(=O)(=O)c2cc(Br)cnc2N)c(Cl)c1	-15.1	-11.7%	-9.9%	3.8%	-6.1%	0.0
CNC(=O)CCCN1C(=O)CCn2nc(-c3cn(C)c4ccccc34)cc21	·	·	2.1%	6.0%	·	·
O=C(Nc1cccc(Br)c1)c1cc2ccccc2o1	-23.9	9.5%	-22.2%	-25.2%	2.7%	-57.2*
Cc1ccc(N2NC3(CCN(C(N)=O)CC3)NC2=O)cc1	-7.6	5.8µM*	16.2%	6.0%	6.51µM*	9.0
COc1cc2c(cc1OC)C1(Nc3c-2c(-c2ccccc2)nn3-c2ccccc2)C(=O)Nc2ccccc21 (stereo unspecified)	-14.6	?	15.8µM*	-13.0%	-30.0%	7.0
COCCCNC(=S)N1CCN(c2nc(-c3ccc(Cl)cc3)cs2)CC1	·	-17.1%	-20.3%	-34.0%	-14.6%	-5.0
CCc1nc(C)ccc1OC(=O)C12CC3CC(CC(C3)C1)C2	-25.2	-4.4%	14.9%	-8.0%	-12.7%	22.3
CCCOC(=O)c1ccc(-c2c(C)noc2-c2ccc(OC)cc2O)o1	42.6	-34.6%	15.8µM*	12.6µM*	?	-19.8
CC(C)(C)c1sc(N)nc1-c1ccccc1	18.8	?	-3.6%	-35.3%	-19.9%	-102.0*

Assay outcomes deposited in PubChem by National Center for Advancing Translational Sciences (NCATS).
